# Tg IFNy HTS: inhibitors of Toxoplasma gondii growth with IFN-gamma | Toxoplasma gondii growth in IFN-gamma-treated host cells; active compounds read low | activity change, negative = inhibition, % (test concentration not listed) | actives 3.8% (n = 69,000) | AID 1259416; in the data active = activity change below about -70%, passing the limit was not always enough;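 note: host cells are HeLa cells infected with Toxoplasma gondii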
# Starred values were filed as active, the others as inactive; ! = not confirmed by another sample. Shown is part of a subset that was picked to be rich in hits.
SMILES,Tg IFNy HTS
Cc1oc(-c2ccc(OC(C)C)cc2)nc1CSc1nc2c(=O)[nH]cnc2n1C,-33
O=C(Nc1ccc(-c2nc(-c3ccccc3)co2)cc1)Nc1cccc(Cl)c1,-11
Cn1cc(CN2CCC23CCN(Cc2ccccc2F)C3)cn1 (stereo not drawn),-36
CCOc1ccc(-c2nc(CN(c3ccccc3C)S(=O)(=O)c3cccs3)c(C)o2)cc1OC,-63
CCn1c(-c2cc(NC(=O)c3cncc(Br)c3)n[nH]2)cc2ccc(OC)cc21,-85*
CNc1cc(-c2cccc(C(C)O)n2)c2cc[nH]c2n1 (stereo not drawn),50
Cc1cc(CNc2cc(N)ncn2)c2[nH]c(-c3ccccc3)c(C)c2c1,199
CCC(=O)NCc1ccccc1-c1cc(F)c2c(c1)CC(CN)O2 (stereo not drawn),-4
Cc1cccc(NC(=O)c2c(O)c3ccccc3n(-c3ccccc3)c2=O)c1,144
CSc1ccc(Cl)c(C(=O)Nc2ccc(-c3nc(Cn4cccn4)c(C)o3)cc2)c1,-93*
O=C(NCCc1csc(-c2ccc(F)cc2)n1)c1cccc(F)c1,-90*
O=C(c1ccco1)N1CCc2ncnc(N3CCCC3)c2CC1,-9
COc1ccc(-c2nc(N3CCC(C)CC3)c3ccccc3n2)cc1,8
COc1ccc(-c2ccccc2[C@H]2[C@@H](CO)N(C(=O)NC3CCCCC3)[C@H]2C#N)cc1,-72*
COC(=O)c1ccc2c(c1)N(Cc1nc(-c3ccccc3OC)oc1C)C(=O)c1ccccc1S2,-63
O=C(CN1C(=O)CCc2cc(S(=O)(=O)N3CCCC3)ccc21)Nc1cccc(Cl)c1,-103*
CC(NC(=O)Cc1cc(F)cc(F)c1)C(=O)NC(C(=O)OC(C)(C)C)c1ccccc1 (stereo not drawn),18
O=C(NCCCn1ccnc1)Nc1c[nH]c2cc(Cl)ccc2c1=O,306
CCOc1ccc2oc(=O)cc(CN3CCN(Cc4nc(-c5ccc(C)cc5)oc4C)CC3)c2c1,7
O=C(c1ccc(CSc2ncn[nH]2)o1)N(Cc1ccsc1)C1CC1,-10
Cc1nc(N)ncc1C(=O)N1CCC2(CCCN(C)CC2)CC1,-6
CN(C)CCCNC(=O)c1ccn(-c2ccc3ccccn23)n1,-2
Cc1ccc(C(=O)N2CCc3c([nH]c4ccccc34)C2c2cccc(C)c2)cc1 (stereo not drawn),207
CO[C@H]1CN(C)C(=O)c2cc(NC(=O)c3nc4ccccc4s3)ccc2OC[C@@H](C)NC[C@H]1C,-13
O=C(c1ccc[nH]1)N1CCC2OCCN(c3cccnc3)C2CC1 (stereo not drawn),7
SMILES,Tg IFNy HTS
COc1cc2[nH]c3c(=O)n(CCC(=O)N4CCN(c5ccccn5)CC4)cnc3c2cc1OC,27
CC(C)CCNC(=O)c1nc(-c2cccc(F)c2)n2c1CCCCC2,-42
Cc1cc2occ(CC(=O)N3CCC(O)(CN(C)C)C3)c2cc1Cl (stereo not drawn),-19
CCOC(=O)C1CCCN(C(=O)c2ccc(-c3nc(CN4CCc5ccccc54)c(C)o3)cc2)C1 (stereo not drawn),56
COC(=O)c1c(NCc2cccc(OC)c2)c2cc(Cl)ccc2[nH]c1=O,-114*
CCc1nc(-c2cccc(C)c2)c(-c2ccnc(NC(=O)c3ccccc3)c2)s1,-81*
COc1ccc2c(cc(C(=O)NCCn3nc(C)c(Cl)c3C)n2C)c1OC,27
CCCNC(=O)c1ccc(-c2nc(CN3CCN(c4ccccc4)CC3)c(C)o2)cc1,60
Cc1ccc(-c2nnc(-c3nc(NCc4ccccc4F)c4ccccc4n3)o2)cc1,66
CC(=O)N1CCC2(CC1)OC(=O)C(C)=C2C(=O)N1CCN(C2CCCCC2)CC1,33
CC(=O)N1CC2(CCN(C(=O)Cc3ccccc3)CC2)CC1C(=O)O (stereo not drawn),2
Cc1c(C)c(C)c(C(=O)CCc2cccc(NC(=O)C3CCC3)c2)c(C)c1C,-92*
CC(=O)O[C@@]12CO[C@@H]1C[C@H](O)[C@@]1(C)C(=O)[C@H](O)C3=C(C)[C@@H](OC(=O)[C@H](O)[C@@H](NC(=O)OC(C)(C)C)c4ccccc4)C[C@@](O)([C@@H](OC(=O)c4ccccc4)C12)C3(C)C (stereo partly drawn),-83*
CCc1ccc(CN2CCC3(CC2)CN(c2ccccc2)C3=O)o1,-4
O=C(Cn1ncc2c(N3CCOCC3)ncnc21)NCc1cccc(C(F)(F)F)c1,-51
c1ccc2c(c1)CC(Nc1nc(C3CCCC3)nc3c1CNC3)CO2 (stereo not drawn),2
Cc1ccc(-c2nc(Cn3nnc(C(=O)NCc4ccc(Br)cc4)c3C)c(C)o2)cc1,-68
CCO[C@H]1COC[C@@H]1n1cc(-c2ccc3c(c2)OCCO3)nn1,125
Nc1ccn([C@@H]2O[C@H](CO)[C@@H](O)[C@H]2O)c(=O)n1,11
c1ccc2c(c1)CCC(N1CCN(Cc3cc4n(n3)CCNC4)CC1)C2 (stereo not drawn),12
COc1ccc(Cc2ncc3c(n2)CN(C(=O)[C@@H](O)c2ccccc2)C3)cc1,0
Cc1ccc(CNC(=O)N2CCCCC2CCN2CCOCC2)cc1 (stereo not drawn),5
Cc1cccc(-c2nc(C)c(CCNC(=O)C(=O)Nc3ccccc3C)s2)c1,-27
COc1ccc(N(CCc2ccccn2)C(=O)c2cnc(SC)nc2)cc1,10
COc1ccc(S(=O)(=O)Nc2ccc3c(c2)C(=O)N([C@@H](C)CO)C[C@@H](C)[C@H](CN(C)C(=O)Nc2c(C)noc2C)OCCCC[C@@H](C)O3)cc1,80
SMILES,Tg IFNy HTS
COc1ccc(C(=O)NCCc2sc(-c3ccc(F)cc3)nc2C)c(OC)c1,-87*
OCCN1Cc2[nH]nc(COc3cccnc3)c2C1,150
O=C(Nc1cccc(Cl)c1)c1c(O)c2cccnc2n(-c2cccc(F)c2)c1=O,-32
COc1ccc(-c2nc(Nc3ccc(C)c(C)c3)c3ccccc3n2)cc1,-27
CCN1CCOCC12CCN(C(=O)c1cnccn1)CC2,-11
CN(C)C(=O)c1ccc(-c2cccc(-c3nc(C(=O)NC4CCCCC4)cc4c3[C@H](CCO)N([S@@](=O)C(C)(C)C)C4)c2)cc1,-48
OCc1ccc(-c2nccn2CCSc2cn[nH]n2)o1,-49
CCc1ccccc1OC[C@@H](O)CN[C@H]1CCCc2ccccc21,-80*!
CC#CC(=O)N1CC(=O)N(C2CCCCC2)CC(OCc2ccccc2)C1 (stereo not drawn),-5
Cc1cc(OS(=O)(=O)c2ccc(F)c(Cl)c2)n(-c2ccccc2)n1,24
Cc1noc(C)c1C1CCCN1C(=O)c1cc(-c2ccccc2O)n[nH]1 (stereo not drawn),3
CCCC(Nc1nc(-c2cccnc2)nc2c1cnn2C)c1cccs1 (stereo not drawn),-51
COc1ccc(-n2c(Cc3c(C)n[nH]c3C)n[nH]c2=O)c(C)c1,9
CS(=O)(=O)N1CCOCC2(C1)CN(S(=O)(=O)C1CC1)CCO2 (stereo not drawn),-46
Cc1cc(C)n(Cc2ccc(C(=O)Nc3nnc(CCN4CCC(C)CC4)s3)cc2)n1,-5
COc1ccc(CN2C3(CCN(Cc4ccncc4)C3)c3ccccc3S2(=O)=O)cc1 (stereo not drawn),-36
Cc1ccc(-c2ccc([C@@H]3[C@@H]4CN(Cc5ccccc5F)C[C@H]3N4)cc2)cc1,-73*
CC(C)CC(O)C(=O)NCc1ccc2sccc2c1 (stereo not drawn),-43
CN1CCN(c2cc(C(=O)NCCS(=O)(=O)c3ccc(F)cc3)ccn2)CC1,-24
C[C@@H]1CN([C@H](C)CO)C(=O)c2cccc(NS(C)(=O)=O)c2O[C@@H]1CN(C)Cc1ccc(-c2ccccc2)cc1,-55
Cn1nc(C(F)(F)F)cc1-c1ccc(NC(=O)Nc2cccc(C(F)(F)F)c2)s1,-90*
Cc1c(C(=O)N2CCCCC2)oc2ccc3c(c12)C(O)CC1(CCCCC1)O3 (stereo not drawn),-112*
Cc1ncccc1NC(=O)[C@@H]1C[C@H]2CCN(c3ncc(F)cn3)C[C@@H]2O1,6

# High-throughput results (PubChem BioAssay)
